# Screening results deposited in PubChem by National Center for Advancing Translational Sciences (NCATS).
# Most compounds without a hit are left out; they make up all but 2.8% or so of the library.
# LDHA inh – LDHA (human) enzyme inhibition; P00338; purified LDHA, NADH/diaphorase-resazurin fluorescence; stronger effect = lower value; activity change, % (values are at about 110 or 230 µM); 0.15% of 480,000 active; in the data active = activity change below about -30%; inconclusive = mostly about -25% to -30%;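 also: plate controls were DMSO wells for no effect and wells without enzyme for full effect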
#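 Enzyme activity of human lactate dehydrogenase 5 (2 nM; 0.06 mM NADH, 0.2 mM pyruvate, 5 min, RT) is measured via a resazurin/diaphorase fluorescence readout of residual NADH.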
# Akt phos inh – Akt phosphorylation inhibition. Neuro2A IGF-stimulated pAkt S473 HTRF, 20 min; stronger effect = lower value. activity change, % for hits at 50 µM. 0.32% of 360,000 active. AID 651550; in the data active = activity change below about -80%; inconclusive = mostly about -51% to -80%; also: % is scaled to controls: 0 for no effect and ±100 for the full control effect
#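 Neuro2A cells in DMEM with 0.5% FBS, overnight at 37 deg C, given compound at single 50 µM final, then IGF (6 nM final) for 20 min at 37 deg C. Lysed; phospho-Akt Ser473 by HTRF after 24 h, 665/615 ratio.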
# RGS4 inhibitor – human RGS4 inhibition; 0.039% of 390,000 active; Transcreener GDP fluorescence polarization, RGS4-accelerated GTP hydrolysis; Potency, µM (doses to about 114 µM), without a hit: at the top dose activity change, negative = inhibition, usual class: inhibitors; AID 504845; active = well fitted inhibition curve with a large enough effect; inconclusive = small, poorly fitted or top-dose-only effect; inactive = no such curve, though single readings can be large or run the other way; also: potency is read from the fitted curve at half-maximal effect; % is scaled to controls: 0 for no effect and ±100 for the full control effect; nearly all actives have a fitted effect of over 75% in size
# Target sequence (P49798 whole entry, looked up): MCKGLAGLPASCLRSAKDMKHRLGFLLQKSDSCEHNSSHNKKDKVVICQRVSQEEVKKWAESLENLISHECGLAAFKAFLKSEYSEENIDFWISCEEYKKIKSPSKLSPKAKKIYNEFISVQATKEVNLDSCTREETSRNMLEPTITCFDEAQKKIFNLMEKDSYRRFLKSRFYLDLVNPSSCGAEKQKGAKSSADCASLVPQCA
#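 MLSMR compounds (23 nl, pin-transferred) preincubated 10 min at room temperature with a 500nM (2x) first reagent, then RGS4 at 900nM (2x) plus Transcreener GDP mix added; fluorescence polarization (620/688 nm) read before and after 90 min at 30 °C.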
# D3 antag – D3 dopamine receptor (human) antagonism. P35462. max response, negative = inhibition, %. AID 652054. 2.5% of 360,000 active. D3R cells, DiscoveRx beta-arrestin luminescence, antagonist mode; stronger effect = lower value; in the data active = max response below about -50%; inconclusive = no clear call, values can overlap the other calls; also: % is scaled to controls: 0 for no effect and ±100 for the full control effect
#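 Cells expressing the human receptor were seeded at 1500 cells/well, incubated overnight at 37 degrees C in 5% CO2, then exposed to library compounds with dopamine controls for 90 minutes at 37 degrees C before luminescent detection.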
# PI4K2A block – blocks human PI4K2A kinase activity; Q9BTU6; purified PI4K2A, ADP-Glo luminescence, 1 h; stronger effect = lower value; activity change, negative = inhibition, % at 76.9 µM; 0.13% of 420,000 active; AID 1346378; in the data active = activity change below about -50%; inconclusive = mostly about -30% to -49%;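 also: -100% = wells without enzyme as full effect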
# Target sequence (Q9BTU6 whole entry, looked up): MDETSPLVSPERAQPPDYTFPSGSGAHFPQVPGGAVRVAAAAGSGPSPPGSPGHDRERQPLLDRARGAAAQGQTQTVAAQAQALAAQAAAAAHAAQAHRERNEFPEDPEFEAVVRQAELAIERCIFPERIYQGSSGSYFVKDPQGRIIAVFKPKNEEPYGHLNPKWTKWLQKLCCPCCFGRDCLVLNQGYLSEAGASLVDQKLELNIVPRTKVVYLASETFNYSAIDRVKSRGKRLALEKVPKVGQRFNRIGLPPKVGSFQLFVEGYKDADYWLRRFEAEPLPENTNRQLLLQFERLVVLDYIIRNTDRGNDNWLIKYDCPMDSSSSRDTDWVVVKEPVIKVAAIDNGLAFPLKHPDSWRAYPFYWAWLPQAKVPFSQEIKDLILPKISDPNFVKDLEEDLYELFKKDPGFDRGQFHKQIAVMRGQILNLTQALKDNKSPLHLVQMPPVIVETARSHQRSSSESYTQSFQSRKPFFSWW
#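 PI4K2A activity was measured by ADP-Glo luminescence: enzyme (4 ug/mL stock) and phosphatidylinositol (1.2 mM stock) in Tris pH 7.5/MgCl2/EGTA/Triton X-100 buffer were reacted with ATP (300 microM stock) for one hour at ambient temperature.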
# DRD3 agonist – activates the human D3 dopamine receptor; D3R DiscoveRx beta-arrestin cells, luminescence, 90 min; 0.58% of 410,000 active; AID 652048; max activation, %; P35462; in the data active = max activation above about 30%; also: 0% is about no effect
#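 Agonist mode: compounds and dopamine controls were applied to plated cells for 90 min at 37 degrees C after an overnight attachment at 1500 cells/well. Luminescent read-out followed 30 - 60 minutes at room temperature with DiscoveRx detection reagent.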
# * = called active by the depositor; i = inactive; ? = inconclusive; / = not tested or not shown; ! = not active in a repeat; [ ] = remark or other dose.
SMILES,LDHA inh,Akt phos inh,RGS4 inhibitor,D3 antag,PI4K2A block,DRD3 agonist
Cc1cccc(NC(=O)CSc2nc(-c3ccccc3)c(C#N)c(=O)[nH]2)c1C,-7.4,i,27.3%,-63.1*,-8.4,-5.1
Cc1ccc(C(=O)N2CCN(c3ccc(F)cc3)CC2)cc1S(=O)(=O)N1CCCCC1,0.4,i,-13.2%,-1.1,2.6,-9.8
c1ccc(CN2CCN(c3nc(-c4ccccc4)nc(-n4ccnc4)n3)CC2)cc1,0.7,i,-10.5%,-63.0*,-5.6,-39.0
CC(=O)n1cc([C@@H]2C=C(C(=O)N3CCN(Cc4ccccc4)CC3)O[C@H](OCc3ccc(CO)cc3)C2)c2ccccc21,1.1,i,-6.4%,-60.6*,0.0,-62.0
O=C(Nc1ccc([N+](=O)[O-])cc1Cl)c1cc(Cl)ccc1O,-17.5,i,?,35.1,2.2,5.0
CCN(CC)C(=S)SCC(=O)Nc1nc(-c2ccccc2)c(-c2ccccc2)o1,-3.6,i,-2.5%,-10.0,-4.1,-7.1
COc1cc(/C=C/C(=O)OC2CC3CCC2(C)C3(C)C)ccc1O (configuration not stated),-12.0,i,-13.7%,-50.5*,3.1,-2.5
Cc1ccc(NC(=O)c2nc3ccccc3nc2N2CCOCC2)cc1F,-2.8,/,/,/,/,/
COc1ccc(-c2nc(CN3CCCC3c3ccsc3)co2)cc1 (configuration not stated),1.2,/,/,/,/,/
COc1ccc(C[C@H]2CN3C(=NC[C@@H]3Cc3ccc(O)cc3)N2C[C@H](C)NC(=O)c2ccc(C)c(Br)c2)cc1,4.4,i,-38.5%,-80.6*,-6.7,-109.9
Cc1ccc(NC(=O)CCN2CCN(C/C=C/c3ccccc3)CC2)cc1,0.0,i,-12.0%,-52.9*,-19.8,-7.1
O=C(Nc1cccc2ncccc12)c1ccc([N+](=O)[O-])cc1,-19.5,/,/,/,/,/
OC(CNC1CCCc2ccccc21)COc1c(Cl)cccc1Cl (configuration not stated),-16.1,i,14.3%,-78.3*,-5.3,-23.6
CC(NC(=O)Cc1c[nH]c2ccccc12)c1ccco1 (configuration not stated),-8.3,/,/,/,/,/
O=C(Nc1ccccc1)C1CCCO1 (configuration not stated),5.2,/,/,/,/,/
C=CCN1C[C@H](C(=O)N(CCCN(C)C)C(=O)NCC)C[C@@H]2c3cccc4[nH]cc(c34)C[C@H]21,/,/,/,/,0.4,67.1*
CCOc1ccc(N(CCCCO)C(=S)NC(=O)c2ccc(C)c(Br)c2)cc1,-2.9,i,-34.3%,-24.3,7.2,34.8*
CC(C)(C)c1ccc(C(=O)C[n+]2ccccc2Cl)cc1,-51.9*,/,/,/,/,/
COc1ccc2c(c1)CC(N1CCN(C)CC1)c1cc(OC)ccc1S2 (configuration not stated),-5.4,i,-23.7%,-94.3*,8.8,-12.3
Cc1cn2c(=O)cc(COc3ccc(NC(=O)c4ccc(C(C)(C)C)cc4)cc3)nc2s1,0.4,/,-6.5%,/,0.2,51.0*
CCCCOC(=O)C1C2C=C[C@]3(CN(CCCOC)C(=O)[C@H]13)O2 (some centres not stated),-9.7,i,18.4%,-51.4*,-2.0,-2.6
Cc1c(NC(=O)c2cc(-n3cnnc3)ccc2Cl)cccc1-c1nc2ccccc2s1,-4.5,-87.9%*,2.8%,26.3,-5.6,-12.8
CCN1CCN(C(=S)c2ccc(Cl)cc2)CC1,-6.4,-114.9%*,?,-68.6*,-21.0,-1.5
Cc1cc(C(=O)N2CCNCC2)c2ccccc2n1,-4.5,/,/,/,/,/
COc1ccc(N2CCN(C(c3ccccc3)c3nnnn3C(C)C)CC2)cc1 (configuration not stated),1.0,/,-10.0%,/,/,/
SMILES,LDHA inh,Akt phos inh,RGS4 inhibitor,D3 antag,PI4K2A block,DRD3 agonist
Cc1ccc(C)c(-c2nn(CC(=O)NC3CC3)c(=O)c3ccccc23)c1,0.4,/,/,/,/,/
COc1ccccc1NC(=O)NCCn1c(C(F)(F)F)nc2ccccc21,0.9,/,/,/,/,/
COc1ccc(-c2cc3ccccc3n2CC(O)CN2CCC(C)CC2)cc1 (configuration not stated),-14.2,i,-13.6%,-110.8*,-3.8,-14.4
Cn1c(=O)c2c(ncn2CCC(=O)Nc2cccc(Br)c2)n(C)c1=O,19.8,/,/,/,/,/
COc1ccc(CCNC(=O)CCN2C(=O)COc3ccccc32)cc1OC,-15.2,i,4.5%,4.5,1.4,0.1
Cn1c(=O)c2c(nc(CN3CCN(C(c4ccccc4)c4ccccc4)CC3)n2CC(N)=O)n(C)c1=O,11.2,i,-18.3%,-50.2*,-2.0,0.3
CS(=O)(=O)c1ccc(NCc2ccccc2F)c(S(C)(=O)=O)c1,0.8,/,/,/,/,/
CCC(C)NC(=O)CN1C(=O)N(c2cccc(SC)c2)S(=O)(=O)c2ccccc21 (configuration not stated),5.0,/,/,/,/,/
COc1cccc(-c2cc(C(=O)Nc3nc4ccccc4s3)c3ccccc3n2)c1,2.0,i,-28.5%,-59.0*,-0.8,-28.9
COC(=O)C1=C(C)NC(=O)CC1C(=O)Nc1cc(Cl)cc(Cl)c1 (configuration not stated),-7.0,/,/,/,/,/
CC(=O)c1cccc(NC(=O)CN2CCN(Cc3ccccc3)CC2)c1,?,i,-24.9%,-9.2,1.0,-9.5
CN(C)C(=N)c1ccc(N(C)C)cc1,0.4,/,/,/,/,/
COc1ccc(Cl)cc1C(=O)NCC(c1ccco1)N1CCCC1 (configuration not stated),-9.4,i,2.0%,-81.5*,-1.5,-56.5
O=C(C1=C(O)C(=O)N(Cc2ccco2)C1c1cccnc1)c1cc2ccccc2o1 (configuration not stated),7.8,-82.1%*,-37.3%,-13.6,-12.3,-5.6
O=C1c2cc(S(=O)(=O)NCCCO)ccc2-c2ccc(S(=O)(=O)NCCCO)cc21,-0.4,i,1.8%,-50.8*,4.6,2.0
COc1cc(/C=N/NC(=O)c2cc(-c3cccn3C)n[nH]2)cc(OC)c1OC,-0.3,i,-52.5%,35.3,2.1,-5.0
CC(Oc1ccc(Cl)cc1Cl)C(=O)NC1CCSC1=O (configuration not stated),8.5,i,16.6%,-75.5*,5.9,-5.8
O=[N+]([O-])c1ccc(O)c(/C=N/NC(=S)Nc2ccc(Cl)cc2Cl)c1,2.9,i,-36.3%,?,8.9,-2.1
O=S(=O)(CCN1CCN(c2ccccc2)CC1)c1ccccc1,1.3,/,/,/,/,/
